# EWS-Fli inh = inhibitors of EWS/Fli oncoprotein transcriptional activity; A673 NR0B1-luciferase reporter, viability-normalised; inhibition, % at 12.6 µM; 350,000 compounds, 0.67% hits;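 active = mean inhibition of at least 50% after viability correction, with every replicate also passing that limit; inconclusive = mean reaches 50% but only one of two replicates passes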;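 also: firefly luciferase signal divided by Alamar Blue viability fluorescence both relative to DMSO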
# PAX8 inh HTS = PAX8 transcriptional activity inhibition. inhibition, % at 12.6 µM. RMG-I TPO-luciferase reporter, SteadyGlo, 24 h. 360,000 compounds, 1.2% hits;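 active = mean replicate inhibition at least 60% with every replicate also reaching 60%; inconclusive = only one of the two criteria is met; inactive = mean below 60% and not all replicates reaching 60%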;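 also: luciferase light reporting Pax8 driven TPO promoter activity; plate controls were median of neutral control wells for no effect and mitoxantrone controls for full effect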
# CFTR F508del cor = correctors of CFTR F508del function in bronchial epithelial cells | CFBE cells, YFP halide quenching; stimulated with forskolin plus potentiator P3; % fluorescence drop versus neutral controls | activity (quench increase), % at 7.58 µM | 350,000 compounds, 0.36% hits | AID 720511;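 active = mean added fluorescence quench of at least 8% versus neutral control, with both replicates also reaching 8%; inconclusive = only one of the mean or replicate conditions met; inactive = mean below 8% and not both replicates reaching 8%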;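 also: cells transiently co-express mutant CFTR-F508del with the halide-sensitive YFP; corrector assay measuring rescue of mutant channel to the surface after 24 h compound exposure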
# LGR2 inh = inhibitors of bursicon-induced Drosophila LGR2 receptor cAMP signaling. AID 720647. inhibition, % at 9.99 µM. HEK293 LGR2, CRE-luciferase, bursicon-stimulated, 4 h. 380,000 compounds, 0.35% hits;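 active = drop in luminescence signal, shown as inhibition above about 50% in the replicate tests, limit read from the data, passing the limit was not always enough; inconclusive = probably only some replicates passing the limit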;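 also: agonist challenge used bursicon conditioned medium at about half maximal strength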
# Active calls of the source: *; ? = inconclusive; · = no result given. Only some compounds are listed: those with a hit (about 1.8% of all), similar ones and a draw of the others.
SMILES,EWS-Fli inh,PAX8 inh HTS,CFTR F508del cor,LGR2 inh
CCCCNC(=O)c1sc2nc(C)cc(COC)c2c1-n1cccc1,·,5,·,·
O=C(N/N=C/c1ccccc1Cl)c1n[nH]c2c1CCCC2,14,77*,3,71*
C[C@@H]1CCCCO[C@H](CN(C)Cc2ccc(C(F)(F)F)cc2)[C@@H](C)CN([C@H](C)CO)C(=O)c2cc(NC(=O)Nc3ccc(C(F)(F)F)cc3)ccc2O1,-11,-9,-1,11
Fc1cccc(Cl)c1/C=C/c1cnc2ccccc2n1,82*,-5,-1,91*
O=C(CCNC(=O)c1ccc(Br)cc1)NCCCN1CCOCC1,-5,11,-4,10
NC(=O)[C@H]1CC2(CC(c3cccc(NC(=O)CC(c4ccccc4)c4ccccc4)c3)=NO2)CN1C(=O)C(c1ccccc1)c1ccccc1 (some centres not stated),4,69*,3,-3
CN(C)CC(=O)N1CCCCN2[C@@H](CO)[C@@H](c3ccc(/C=C/c4ccccc4)cc3)[C@@H]2C1,3,72*,-8,-7
Cc1cc(NC(=O)c2cccc(COc3ccc(Br)cc3)c2)no1,86*,47,-6,-43
Cn1c(CNC(=O)C2CCCCC2)cc2ccccc21,-8,-1,-2,-10
CC(=O)n1cc(CO)c2ccccc21,11,·,-3,-3
COc1cccc(C#Cc2ccc3c(c2)O[C@@H](CN(C)C(=O)c2ccccn2)[C@H](C)CN([C@@H](C)CO)S3(=O)=O)c1,22,73*,9.8*,-3
CC(C)NC(=O)Nc1ccc2c(c1)C(=O)N([C@@H](C)CO)C[C@H](C)[C@H](CN(C)Cc1ccc(C(F)(F)F)cc1)O2,5,1,3,-25
O=S(=O)(Nc1cccc(-c2cn3cccnc3n2)c1)c1ccc(Cl)cc1,-21,132*,-1,-9
N#Cc1cccc(-c2ccc3c(c2)[C@@H]2[C@@H](CCN2S(=O)(=O)c2ccc(F)cc2)[C@@H](CO)N3)c1,2,76*,2,13
CC(=O)Oc1cc(C(=O)OCC(=O)NC23CC4CC(CC(C4)C2)C3)cc(OC(C)=O)c1OC(C)=O,22,28,10*,-20
CCN(C(=O)CN1C(=O)c2ccccc2S1(=O)=O)C1CCCCC1,0,·,0,-12
O=C(COC(=O)c1cc([N+](=O)[O-])ccc1N1CCOCC1)Nc1c(Cl)cccc1Cl,-8,-5,11*,-8
COc1ccc(NC(=O)Nc2ccc3c(c2)CC(=O)N([C@H](C)CO)C[C@H](C)[C@@H](CN(C)Cc2ccc(-c4ccccc4)cc2)O3)cc1,15,68*,-1,-6
CCN(CC(=O)Nc1c(F)cccc1F)C(=O)c1cccnc1Sc1ccccc1,5,12,-2,1
O=C(C[C@@H]1CC[C@H]2[C@@H](COC[C@@H](O)CN2Cc2ccc(Oc3ccccc3)cc2)O1)N1CCN(c2ccccc2)CC1,36,64*,6,18
O=C(C[C@H]1C[C@@H]2c3cc(NC(=O)NC4CCCC4)ccc3O[C@@H]2[C@H](CO)O1)NCc1ccc2c(c1)OCO2,-2,12,-1,-3
Cc1c(C#N)c2ccccc2n1CCOc1ccccc1F,16,·,0,26
CNC(=O)COC(=O)c1cc2c(s1)CCCC2,-2,14,-3,-5
C[C@H]1CCCCO[C@H](CN(C)S(=O)(=O)c2ccccc2)[C@@H](C)CN([C@@H](C)CO)C(=O)c2cc(NS(=O)(=O)c3ccc(Cl)cc3)ccc2O1,13,100*,3,6
CC(C)C#Cc1ccc2c(c1)O[C@H](CN(C)C(=O)CC1CC1)[C@H](C)CN([C@H](C)CO)S2(=O)=O,5,-14,0,3
SMILES,EWS-Fli inh,PAX8 inh HTS,CFTR F508del cor,LGR2 inh
COc1ccc(CN(C)C[C@@H]2Oc3c(NS(=O)(=O)c4ccc(OC)cc4)cccc3C(=O)N([C@H](C)CO)C[C@@H]2C)cc1,0,·,-2,-24
COC(=O)Cn1c(O)c(N=NC(=O)CNC(=O)c2ccc3c(c2)OCCO3)c2ccccc21,·,10,1,7
COc1ccc(C(=O)Nc2nnc(-c3ccco3)s2)cc1,·,·,·,81*
C=C1C(=O)C2=CC1CCC(=O)C1(C)CCC(OC(C)=O)C(C)(C)C1CC2O (configuration not stated),57*,105*,-18,103*
COCCOC(=O)N1C(=O)[C@@]2(c3ccccc31)[C@H](c1ccccc1OCCO)N1[C@H](c3ccccc3)[C@H](c3ccccc3)OC(=O)[C@H]1[C@@H]2C(=O)NC[C@H](O)c1ccccc1,6,109*,2,·
COc1ccc([Si](C)(C)[C@@H]2[C@@H](CCn3cc(CCO)nn3)O[C@]3(C(=O)N(Cc4ccc(N5CCOC5=O)cc4)c4ccccc43)[C@H]2C)cc1,35,·,3,·
COc1cc(-c2noc(C)c2C#Cc2ccc(N)cc2)cc(OC)c1OC,?,75*,2,-15
COc1ccc(CN(C)C[C@H]2Oc3ccc(NC(=O)Nc4ccc5c(c4)OCO5)cc3CC(=O)N([C@@H](C)CO)C[C@@H]2C)cc1,-2,-5,0,4
O=C(O)COC(=O)Cc1ccccc1Nc1c(Cl)cccc1Cl,3,-5,16*,1
COc1ccccc1CNC(=O)CC1Sc2ccccc2NC1=O (configuration not stated),3,5,1,2
COc1cccc(-c2cc(C(F)(F)F)nc(-n3cc(C)cn3)n2)c1,4,-15,3,-19
COc1cccc2sc(Nc3nc(-c4cc5ccccc5oc4=O)cs3)nc12,·,2,·,14
COC(=O)c1c(NC(=O)C2CC2)sc(C(=O)Nc2ccccc2)c1C,-46,-103,-1,-27
CCCCCCCCCCOC(=O)Cn1c(COc2ccccc2OC)[n+](C)c2ccccc21,57*,70*,-3,54*
CCOC(=O)c1cc2c(=Cc3ccc(N(C)C)cc3)c3ccccc3n2[n+]1C,1,20,9.9*,12
O=C(C[C@@H]1CC[C@H]2[C@@H](COC[C@H](O)CN2Cc2ccc(Oc3ccccc3)cc2)O1)Nc1nccs1,11,66*,1,6
Cc1ccc(C(=O)NCCN(C)C)c(C)c1,·,9,·,·
Cc1cc(Nc2ccc(C)c(C)c2)c2ccccc2n1,14,-12,3,14
O=c1c2c(-c3ccccc3)csc2nc2c3ccccc3c(NCCN3CCOCC3)nn12,0,20,0,64*
CC1=CC(C)(C)N(S(=O)(=O)c2ccc(F)cc2)c2ccc(C)cc21,·,·,·,10
Cc1ccc(S(=O)(=O)Nc2ccc3c(c2)CC(=O)N([C@H](C)CO)C[C@H](C)[C@H](CN(C)S(=O)(=O)c2ccc(F)cc2)O3)cc1,6,79*,-2,11
CC(C)NC(=O)N(C)C[C@@H]1Oc2c(NC(=O)C3CCCCC3)cccc2C(=O)N([C@@H](C)CO)C[C@@H]1C,-4,6,-1,3
C/C(=N\NC(=O)C(c1ccccc1)c1ccccc1)c1ccc(O)cc1,7,2,-3,-4
COc1ccc(O)c(C(=O)CC(=O)c2ccc(F)cc2)c1,·,·,·,75*
CNC[C@H]1Oc2cc(C#Cc3ccncc3)ccc2S(=O)(=O)N([C@H](C)CO)C[C@H]1C,-12,17,2,16
Cc1cc(OC(C)C(=O)NCC2CCC(C(=O)O)CC2)c2c(C)c(Cc3ccccc3)c(=O)oc2c1 (configuration not stated),6,·,-1,8
Cn1cnc([N+](=O)[O-])c1S(=O)(=O)c1cccc(Cl)c1,23,83*,3,2

# Assay outcomes (PubChem)
